# According to PubChem BioAssay (Tox21):
# Values without a mark were called inactive. Results filed as inconclusive are left out. Entries that show only a call come without a potency. Calls of active or inactive are those of the source. Unless noted, calls come from the whole dose curve; as a rule, active = well fitted curve in the direction sought with a large enough effect in the repeat runs; inconclusive = weak or mixed curves; inactive = no such curve, though single readings can be large; an effect the other way counts as inactive or inconclusive.
# Experiments:
# [1] = qHTS assay for small molecules that induce genotoxicity in human embryonic kidney cells expressing luciferase-tagged ATAD5 (AID 651632); note: nearly all actives have a fitted effect of over 15% in size; note: potency is the fitted concentration of half-maximal effect
# Summary of the method: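 Cells were seeded at 2,000 per well, dosed with compound, and incubated 16 hr at 37C in 5% CO2. Luciferase activity was then quantified after a 30 min room-temperature incubation with Amplite.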
# [2] = qHTS assay for small molecule agonists of the p53 signaling pathway - cell viability (AID 651633; calls by dose curve;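 note: p53RE-bla HCT reporter cells with a stable beta-lactamase p53 reporter; series mostly up to about 83 µM; nearly all actives have a fitted effect of over 30% in size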)
# Summary of the method: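 p53RE-bla cells, seeded at 4,000 per well and rested 5 h at 37 C/5% CO2, received compounds in DMSO for 16 h at 37 C. CellTiter-Glo was then added, and luminescence was read after 30 min at room temperature to gauge cytotoxicity.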
# [3] = qHTS assay for small molecules that induce genotoxicity in human embryonic kidney cells expressing luciferase-tagged ATAD5 - cell viability (AID 651634; calls by dose curve; note: nearly all actives have a fitted effect of over 25% in size)
# Summary of the method: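 Cells (HEK293T, luciferase-tagged ATAD5) are seeded at 2,000 per well, dosed with compound or DMSO vehicle, and incubated 15.5 hr at 37C and 5% CO2. CellTiter-Fluor is added for 30 min before fluorescence is measured.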
# [4] = qHTS assay for small molecule disruptors of the mitochondrial membrane potential - cell viability (AID 720634; calls by dose curve;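 note: human HepG2 liver cancer cells; series mostly up to about 83 µM; nearly all actives have a fitted effect of over 20% in size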)
# Summary of the method: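 Cytotoxicity was measured by ATP quantitation in HepG2 wells that had first been treated with compound for 1 hr and stained with m-MPI dye; CellTiter-Glo incubation was 30 min at room temperature.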
# [5] = qHTS assay to test for compound auto fluorescence at 590 nm (red) in HepG2 cells (AID 720674)
# Summary of the method: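 Compound auto-fluorescence is scored relative to Rose Bengal sodium, measured at 540/590 nm in live HepG2 cultures after 1 hr compound contact (37 C, 5% CO2).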
# [6] = qHTS assay to test for compound auto fluorescence at 535 nm (green) in HepG2 cells (AID 720675)
# [7] = qHTS assay to test for compound auto fluorescence at 460 nm (blue) in HEK293 cells (AID 720678)
# Summary of the method: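 Blue-channel (Ex/Em 405/460 nm) intensity measured in HEK293 cultures after overnight compound exposure at 37C; signal expressed relative to triamterene. Cells plated 2,000 per well in 10% dialyzed FBS medium and allowed 4-5 hr to attach.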
# [8] = qHTS assay to test for compound auto fluorescence at 590 nm (red) in HEK293 cells (AID 720679)
# Summary of the method: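 Red-channel autofluorescence (Ex/Em 540/590 nm; Rose Bengal sodium reference) was measured after overnight 37C, 5% CO2 exposure of attached HEK293 cells, 2,000 per well in medium with 10% dialyzed FBS.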
# [9] = qHTS assay to test for compound auto fluorescence at 535 nm (green) in HEK293 cells (AID 720680)
# [10] = qHTS assay to test for compound auto fluorescence at 460 nm (blue) in HEK293 cell free culture (AID 720681)
# Summary of the method: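 Test compounds were pinned into cell-free culture medium (DMEM with 10% FBS) and fluorescence was read directly at Ex/Em 405/460 nm. Signals were expressed as fluorescence equivalents of triamterene, with DMSO vehicle as control.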
# [11] = qHTS assay to test for compound auto fluorescence at 535 nm (green) in HEK293 cell free culture (AID 720682)
# Summary of the method: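 Green-channel intensity (Ex/Em 485/535 nm) was recorded from compound-treated wells containing only DMEM with 10% FBS. Fluorescein provided the equivalency standard.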
# [12] = qHTS assay to test for compound auto fluorescence at 590 nm (red) in HEK293 cell free culture (AID 720683)
# Summary of the method: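 Tox21 10K library compounds were pinned into cell-free DMEM with 10% FBS and fluorescence was read at excitation 540 nm. Activity is expressed as Rose Bengal sodium equivalency.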
# [13] = qHTS assay to test for compound auto fluorescence at 590 nm (red) in HepG2 cell free culture (AID 720684)
# Summary of the method: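 Ex 540 / Em 590 nm read of compound in cell-free MEM (10% FBS). Rose Bengal sodium reference.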
# [14] = qHTS assay to test for compound auto fluorescence at 460 nm (blue) in HepG2 cell free culture (AID 720685)
# Summary of the method: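 Cell-free plates of MEM plus 10% FBS received 23 nL compound or DMSO vehicle; blue-channel (405/460 nm) intensity scored against triamterene as reference fluorophore.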
# [15] = qHTS assay to test for compound auto fluorescence at 535 nm (green) in HepG2 cell free culture (AID 720686)
# [16] = biological target: Glucocorticoid receptor (Homo sapiens) (UniProt P04150); test: qHTS assay to identify small molecule agonists of the glucocorticoid receptor (GR) signaling pathway (AID 720691; active = well fitted activation curve with a large enough effect in the signal ratio in the repeat runs, not every such curve was filed as active; the % refers to the signal ratio)
# Summary of the method: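 Steps: seed GR-bla HeLa cells, incubate 4 h at 37 C/5% CO2; pin-transfer DMSO-dissolved compounds; incubate 18 h at 37 C; add LiveBLAzer B/G FRET substrate; after 2 h at room temperature, measure fluorescence.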
# [17] = biological target: Glucocorticoid receptor (Homo sapiens) (UniProt P04150); test: qHTS assay to identify small molecule antagonists of the glucocorticoid receptor (GR) signaling pathway (AID 720692; active = well fitted inhibition curve with a large enough effect in the signal ratio in the repeat runs, not every such curve was filed as active; the % refers to the signal ratio)
# Summary of the method: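 Antagonism was scored as loss of dexamethasone-driven (5 nM final) reporter signal in HeLa cells bearing a glucocorticoid response element–beta-lactamase construct, after 18 h compound exposure at 37 C and 2 h FRET substrate loading.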
# [18] = qHTS assay to test for compound auto fluorescence at 460 nm (blue) in HepG2 cells (AID 720687)
# Summary of the method: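 Cells (2,000/well in MEM with 10% FBS) attached overnight at 37 C, then were exposed to compound or DMSO for 1 hr at 37 C, 5% CO2. Fluorescence read at Ex/Em 405/460 nm, expressed as triamterene-equivalent signal.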
# [19] = qHTS assay for small molecule disruptors of the mitochondrial membrane potential (AID 720635)
# Summary of the method: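 HepG2 cells (2,000/well) attached overnight at 37C, then took compound for 1 hr at 37C, 5% CO2. Mito-MPS dye was added for 30 min; fluorescence was read at 490/535 nm (monomers) and 540/590 nm (aggregates).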
# Chain of Glucocorticoid receptor (Homo sapiens) (P04150 whole entry, looked up): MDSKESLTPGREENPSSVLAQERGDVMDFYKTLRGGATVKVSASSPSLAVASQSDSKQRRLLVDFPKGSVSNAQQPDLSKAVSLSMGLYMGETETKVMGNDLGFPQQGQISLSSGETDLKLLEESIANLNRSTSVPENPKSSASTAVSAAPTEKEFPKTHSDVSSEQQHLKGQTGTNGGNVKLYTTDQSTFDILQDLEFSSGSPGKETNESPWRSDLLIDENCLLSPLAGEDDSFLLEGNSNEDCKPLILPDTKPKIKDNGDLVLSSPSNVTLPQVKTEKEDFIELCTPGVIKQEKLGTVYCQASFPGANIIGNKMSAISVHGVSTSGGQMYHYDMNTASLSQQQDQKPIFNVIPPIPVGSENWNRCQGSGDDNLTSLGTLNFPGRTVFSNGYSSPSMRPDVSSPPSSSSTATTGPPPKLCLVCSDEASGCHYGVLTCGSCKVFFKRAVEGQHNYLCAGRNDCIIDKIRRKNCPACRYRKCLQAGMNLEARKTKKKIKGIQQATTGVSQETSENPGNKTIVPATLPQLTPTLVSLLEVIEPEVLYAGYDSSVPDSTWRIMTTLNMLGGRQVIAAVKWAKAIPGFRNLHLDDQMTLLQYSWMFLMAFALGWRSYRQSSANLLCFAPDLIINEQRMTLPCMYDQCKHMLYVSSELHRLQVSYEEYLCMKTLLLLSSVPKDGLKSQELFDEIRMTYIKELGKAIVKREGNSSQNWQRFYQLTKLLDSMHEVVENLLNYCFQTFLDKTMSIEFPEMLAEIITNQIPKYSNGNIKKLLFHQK
structure (smiles),measurement,setting,value
COc1nc(C)nc(N)n1,Potency,[1],inactive
same,Potency,[2],inactive
same,Potency,[3],inactive
same,Potency,[4],inactive
same,outcome,[5],inactive
same,outcome,[6],inactive
same,Potency,[7],inactive
same,outcome,[8],inactive
same,outcome,[9],inactive
same,Potency,[10],inactive
same,outcome,[11],inactive
same,outcome,[12],inactive
same,outcome,[13],inactive
same,Potency,[14],inactive
same,outcome,[15],inactive
same,Potency,[16],inactive
same,Potency,[17],inactive
CC(C)(C)C(=O)/C=C/c1ccc(Cl)cc1,Potency,[1],inactive
same,Potency,[2],inactive
same,Potency,[3],inactive
same,Potency,[4],inactive
same,outcome,[5],inactive
same,outcome,[6],inactive
same,Potency,[7],inactive
same,outcome,[8],inactive
same,outcome,[9],inactive
same,Potency,[10],inactive
same,outcome,[11],inactive
same,outcome,[12],inactive
same,outcome,[13],inactive
same,Potency,[14],inactive
same,outcome,[15],inactive
same,Potency,[18],inactive
same,Potency,[16],inactive
same,Potency,[17],inactive
NCCNC(=O)c1ccc(Cl)cn1,Potency,[1],inactive
same,Potency,[2],inactive
same,Potency,[3],inactive
same,Potency,[4],inactive
same,outcome,[5],inactive
same,outcome,[6],inactive
same,Potency,[7],inactive
same,outcome,[8],inactive
same,Potency,[10],inactive
same,outcome,[11],inactive
same,outcome,[12],inactive
same,outcome,[13],inactive
same,Potency,[14],inactive
same,outcome,[15],inactive
same,Potency,[18],inactive
CC1(C)SC(C)(C)SC(C)(C)S1,Potency,[1],inactive
same,Potency,[3],inactive
same,Potency,[4],inactive
same,Potency,[19],inactive
same,outcome,[5],inactive
same,outcome,[6],inactive
same,Potency,[7],inactive
same,outcome,[8],inactive
same,outcome,[9],inactive
same,Potency,[10],inactive
same,outcome,[11],inactive
same,outcome,[12],inactive
same,outcome,[13],inactive
same,Potency,[14],inactive
same,outcome,[15],inactive
same,Potency,[18],inactive
O=S(=O)(c1cccc2cnccc12)N1CCCNCC1,Potency,[1],inactive
same,Potency,[2],inactive
same,Potency,[4],inactive
same,outcome,[5],inactive
same,outcome,[6],inactive
same,Potency,[7],inactive
same,outcome,[8],inactive
same,outcome,[9],inactive
same,Potency,[10],inactive
same,outcome,[11],inactive
same,outcome,[12],inactive
same,outcome,[13],inactive
same,Potency,[14],inactive
same,outcome,[15],inactive
same,Potency,[18],inactive
C=C(C)C(=O)OCCCCCCCCCCCCCCCCCC,Potency,[1],inactive
same,Potency,[2],inactive
same,"fluorescence, relative to Rose Bengal",[5],-0.0569% [at 18.6 µM]
same,"fluorescence, % of fluorescein control",[6],-0.0046% [at 18.6 µM]
same,"fluorescence, % of triamterene",[7],-0.0754% [at 18.6 µM]
same,"fluorescence, % of fluorescent control",[8],0.299% [at 18.6 µM]
same,"fluorescence, % of fluorescein",[9],0.0795% [at 18.6 µM]
same,"fluorescence, % of fluorescent control",[10],-0.0848% [at 18.6 µM]
same,activity change,[11],-0.0033% [at 18.6 µM]
same,"fluorescence, % of fluorescent control",[12],-0.0264% [at 18.6 µM]
same,"fluorescence, % of Rose Bengal",[13],-0.0496% [at 18.6 µM]
same,"fluorescence, % of fluorescent control",[14],-0.0261% [at 18.6 µM]
same,"fluorescence, % of fluorescein control",[15],-0.0135% [at 18.6 µM]
same,"fluorescence, % of fluorescent control",[18],0.214% [at 18.6 µM]
same,Potency,[16],inactive
same,Potency,[17],inactive
Cc1nc(-c2ccc(OCC(C)C)c(C#N)c2)sc1C(=O)O,Potency,[1],150 nM (active)
same,Potency,[2],inactive
same,Potency,[3],inactive
same,outcome,[5],inactive
same,outcome,[6],inactive
same,Potency,[7],inactive
same,outcome,[8],inactive
same,outcome,[9],inactive
same,Potency,[10],inactive
same,outcome,[11],inactive
same,outcome,[12],inactive
same,outcome,[13],inactive
same,Potency,[14],inactive
same,outcome,[15],inactive
same,Potency,[18],inactive
same,Potency,[16],inactive
CCO[Si](CCCN=C=O)(OCC)OCC,Potency,[1],inactive
same,Potency,[2],inactive
same,Potency,[3],inactive
same,outcome,[5],inactive
same,outcome,[6],inactive
same,Potency,[7],inactive
same,outcome,[8],inactive
same,Potency,[10],inactive
same,outcome,[11],inactive
same,outcome,[12],inactive
same,outcome,[13],inactive
same,Potency,[14],inactive
same,outcome,[15],inactive
same,Potency,[18],inactive
CC(C)CCOC(=O)CC(C)C,Potency,[1],inactive
same,Potency,[2],inactive
same,Potency,[3],inactive
same,Potency,[4],inactive
same,outcome,[5],inactive
same,outcome,[6],inactive
same,Potency,[7],inactive
same,outcome,[8],inactive
same,outcome,[9],inactive
same,Potency,[10],inactive
same,outcome,[11],inactive
same,outcome,[12],inactive
same,outcome,[13],inactive
same,Potency,[14],inactive
same,outcome,[15],inactive
same,Potency,[16],inactive
Nc1nc2c(ncn2CCC(CO)CO)c(=O)[nH]1,Potency,[1],inactive
same,Potency,[2],inactive
same,Potency,[4],inactive
same,Potency,[19],inactive
same,outcome,[5],inactive
same,outcome,[6],inactive
same,Potency,[7],inactive
same,outcome,[8],inactive
same,outcome,[9],inactive
same,Potency,[10],inactive
same,outcome,[11],inactive
same,outcome,[12],inactive
same,outcome,[13],inactive
same,Potency,[14],inactive
same,outcome,[15],inactive
same,Potency,[16],inactive
same,Potency,[17],inactive
O=Cc1ccccc1[N+](=O)[O-],Potency,[1],inactive
same,Potency,[2],inactive
same,Potency,[4],inactive
same,outcome,[5],inactive
same,outcome,[6],inactive
same,Potency,[7],inactive
same,outcome,[8],inactive
same,outcome,[9],inactive
same,Potency,[10],inactive
same,outcome,[11],inactive
same,outcome,[12],inactive
same,outcome,[13],inactive
same,Potency,[14],inactive
same,outcome,[15],inactive
same,Potency,[18],inactive
same,Potency,[16],inactive
same,Potency,[17],inactive
CCCCc1ccc(N)cc1,Potency,[1],inactive
same,Potency,[2],inactive
same,Potency,[3],inactive
same,Potency,[4],inactive
same,outcome,[5],inactive
same,outcome,[6],inactive
same,Potency,[7],inactive
same,outcome,[8],inactive
same,outcome,[9],inactive
same,Potency,[10],inactive
same,outcome,[11],inactive
same,outcome,[12],inactive
same,outcome,[13],inactive
same,Potency,[14],inactive
same,outcome,[15],inactive
same,Potency,[18],inactive
same,Potency,[16],inactive
same,Potency,[17],inactive
Cc1c(C)n(CCN(C)C)c2ccc(C(=O)OCCN(C)C)cc12,Potency,[1],inactive
same,Potency,[2],inactive
same,Potency,[4],inactive
same,outcome,[5],inactive
same,outcome,[6],inactive
same,Potency,[7],inactive
same,outcome,[8],inactive
same,outcome,[9],inactive
same,Potency,[10],inactive
same,outcome,[11],inactive
same,outcome,[12],inactive
same,outcome,[13],inactive
same,Potency,[14],inactive
same,outcome,[15],inactive
same,Potency,[18],inactive
C=C(C)[C@@H]1CCC2=CC(=O)C[C@@H](C)[C@]2(C)C1,Potency,[1],inactive
same,Potency,[2],inactive
same,Potency,[4],inactive
same,outcome,[6],inactive
same,Potency,[7],inactive
same,outcome,[8],inactive
same,outcome,[9],inactive
same,Potency,[10],inactive
same,outcome,[11],inactive
same,outcome,[12],inactive
same,outcome,[13],inactive
same,Potency,[14],inactive
same,outcome,[15],inactive
same,Potency,[18],inactive
Cc1onc(-c2ccccc2)c1-c1ccc(S(N)(=O)=O)cc1,Potency,[1],inactive
same,Potency,[2],inactive
same,Potency,[3],inactive
same,Potency,[4],inactive
same,outcome,[5],inactive
same,outcome,[6],inactive
same,Potency,[7],inactive
same,outcome,[8],inactive
same,outcome,[9],inactive
same,Potency,[10],inactive
same,outcome,[11],inactive
same,outcome,[12],inactive
same,outcome,[13],inactive
same,Potency,[14],inactive
same,outcome,[15],inactive
same,Potency,[16],inactive
same,Potency,[17],inactive
CN(C)N=Nc1ccccc1,Potency,[1],inactive
same,Potency,[2],inactive
same,Potency,[4],inactive
same,outcome,[5],inactive
same,outcome,[6],inactive
same,Potency,[7],inactive
same,outcome,[8],inactive
same,outcome,[9],inactive
same,Potency,[10],inactive
same,outcome,[11],inactive
same,outcome,[12],inactive
same,outcome,[13],inactive
same,Potency,[14],inactive
same,outcome,[15],inactive
same,Potency,[18],inactive
